Screen size: about 290,000 compounds; about 27,000 (9.3%) were called active. This excerpt belongs to a sample that is enriched for actives. A number with no mark means an inactive call. Cut-off read from the data, not from the text of the source: active = inhibition mostly above about 28% (no sharp cut-off); inactive = mostly below about 43%.
Assay: A qHTS for Small Molecule Inhibitors of Shiga Toxin; note: 0% is about no effect
Conditions: Vero cells, Shiga toxin protein synthesis inhibition reporter; at 38.7 µM, active compounds read high

SMILES	inhibition
COc1ccc(OC)c(CNC(=O)CCc2nc(-c3cccs3)no2)c1	4.93%
Cc1ccc(S(=O)(=O)CC(=O)NC(C)c2ccccc2)cc1 (configuration not stated)	-1.44%
O=C(Nn1cnc2ccccc2c1=O)c1ccccc1	58.6%
CCOc1ccccc1NC(=O)Cn1ncc2ccc([N+](=O)[O-])cc21	-3.64%
Cc1ccc2cccc(OCCCOc3ccccc3CO)c2n1	25.2%
CCOC(=O)c1ccc(NC(=O)CNC(=O)c2ccco2)cc1	-21.4%
CCn1c(C)c(C)c2cc(C(=O)N3CCN(c4cccc(C)c4C)CC3)ccc21	-9.52%
Cc1cccc(NC(=O)CSc2nnc(-c3ccco3)o2)c1	-23.3%
O=C(Nc1ccccc1)c1ccccc1NC(=O)C(F)(F)F	52.8%
Cc1ccnc(NC(=O)C(C)N2C(=O)c3ccccc3C2=O)c1 (configuration not stated)	16.9%
O=C(Nn1cnc2ccccc2c1=O)c1ccc(F)cc1Cl	71.8% (active)
O=C(NCCCn1ccnc1)C(=O)c1cn(CC(=O)N2CCCCCC2)c2ccccc12	-6.62%
COc1ccc(-c2cn[nH]c2-c2ccc(OC)cc2)cc1	-4.19%
COCC(=O)Nc1c(C(=O)N2CCCC2)oc2ccccc12	3.56%
CCC(=O)OCCNc1nc(-c2ccccc2)nc2ccccc12	-14.7%
CC(Cc1cccs1)NCc1ccc(Cl)cc1 (configuration not stated)	-11.1%
CCOC(=O)c1c(NC(=O)c2ccc(S(=O)(=O)N(C)CC3CCCO3)cc2)sc2c1CC(C)(C)NC2(C)C (configuration not stated)	-9.62%
CCOCCCN(C)C1CCN(C(=O)c2oc3ccccc3c2NC(=O)Cc2cccc([N+](=O)[O-])c2)CC1	18.7%
CCCc1ccc(-c2csc(NC(=O)Cc3cccs3)n2)cc1	13%
CCC1C(=O)c2ccccc2N(C)C1=O (configuration not stated)	-0.747%
COc1ccccc1CCCNC(=O)C1CCC(=O)N(CCN2CCOCC2)C1 (configuration not stated)	-25.5%
CCOc1cccc(/C=N/NC(=S)NCCN2CCOCC2)c1O	22.8%
N#CC(=C1CCCC1)c1nc(-c2ccc(Cl)cc2)cs1	50.4% (active)
CC(Cc1cccs1)NC(=O)NC1CCCCC1 (configuration not stated)	35.2%
CC(c1ccccn1)N(C)C(=O)c1ccc2nc(Cc3cccc(Cl)c3)oc2c1 (configuration not stated)	73.2% (active)

SMILES	inhibition
COc1cccc(NC(=O)N2CCC(NC(=O)C(Cc3cccc(C)c3)NC(C)=O)CC2)c1 (configuration not stated)	1.56%
CC(=O)NC(=S)Nc1ccc(NC(=O)c2cccnc2)cc1	24.9%
O=C(c1cc(S(=O)(=O)N2CCOCC2)ccc1Cl)N1CCOCC1	-6.61%
CC(C)Cc1cc(C(=O)NCCc2ccccc2)no1	87.5% (active)
CN(Cc1ccc(F)cc1Cl)S(=O)(=O)c1cccs1	39.1%
COc1cc(/C=N\Nc2nc(-c3cccs3)c(NC(C)=O)s2)ccc1O	34%
CCOC(=O)c1ccc(NC(=O)Cc2cccs2)cc1	49.2% (active)
Cc1ccc(NC(=O)C2CC(c3ccc(F)cc3)=NO2)cc1 (configuration not stated)	-22.6%
Cc1cc(C(=O)COC(=O)c2cccs2)c(C)n1-c1c(C)n(C)n(-c2ccccc2)c1=O	14.6%
CC(=O)Nc1cccc([N+](=O)[O-])c1	17.7%
O=C(C1CCC(=O)N(C2CC2)C1)N1CCN(c2ccc(Cl)cc2)CC1 (configuration not stated)	-16%
N#Cc1c(-c2ccccc2)cc(-c2ccccc2)nc1SCC(=O)O	-7.81%
O=C(CSc1nnc(-c2ccc([N+](=O)[O-])cc2)o1)Nc1ccccn1	88.1% (active)
c1ccc(-c2csc(N3CCc4ccccc4C3)n2)cc1	57.4%
Oc1ccc(/C=N/Nc2nc(-c3ccccc3F)nc3ccccc23)c(O)c1	16%
COc1ccc(C(=O)O)cc1S(=O)(=O)NCc1cccnc1	2.47%
CC1(C)Cc2cccc(OCC(=O)NCc3ccccc3)c2O1	21.1%
COCCN1C(=O)C(=O)/C(=C(/O)c2ccc(S(=O)(=O)N3CCCCC3)cc2)C1c1ccc(OC)c(OC)c1 (configuration not stated)	11%
COc1ccc(C(=O)NC(=S)Nc2ccc(N3CCCC3)cc2)cc1OC	11.5%
CCOC(=O)c1sc(NC(=O)c2ccncc2)nc1C	11%
O=C(NC(=S)Nc1cccc(-c2ccc(CO)o2)c1)c1cccs1	127% (active)
COc1ccc(-c2c(C#Cc3ccccc3)c3ccccc3n2C)cc1	43.7% (active)
CC(C)C(=O)Nc1ccc(C(=O)NNC(=O)c2cccs2)cc1	28.6%
CC(C(=O)NCC1CCCCC1)N(C)Cc1cccc(Cl)c1 (configuration not stated)	25.2%
Cc1ccc(C(=O)N/C(=C\c2cn(S(=O)(=O)N(C)C)c3ccccc23)C(=O)N2CCCC2)cc1	-2.9%

SMILES	inhibition
Cc1cccc(CCNS(=O)(=O)c2ccc3c(c2)NC(=O)CO3)c1	-6.16%
CCc1ccccc1N(CC(=O)NCC1CCCO1)C(=O)CCC(=O)Nc1nccs1 (configuration not stated)	-6.86%
Cn1nccc1C(=O)NC1CCCc2c1cnn2-c1ccccc1F (configuration not stated)	-4.18%
O=C(CSC1=Nc2ccccc2C2=NC(CC(=O)NCc3ccco3)C(=O)N12)NCc1ccco1 (configuration not stated)	-3.74%
COc1ccc(C2CC(c3cccs3)=NN2C(=O)CSc2nnc(N)s2)cc1OC (configuration not stated)	-6.81%
O=C(Nc1ccc2sc3ccccc3c(=O)c2c1)c1ccccc1Cl	93.9% (active)
CCOc1ccc2nc(Cl)c(C3CC(c4ccccc4)=NN3C(=O)c3cccs3)cc2c1 (configuration not stated)	-5.57%
CCN1CCCC1CNC(=O)c1cc2cc(OC)c(OC)cc2[nH]1 (configuration not stated)	-5.24%
Cc1cccc(N(CC(=O)Nc2ccc(-c3nc4ccc(C)cc4s3)cc2)S(C)(=O)=O)c1	146% (active)
CC(C)c1nc(CNC(=O)CC2C(=O)NCCN2Cc2cccc(F)c2F)cs1 (configuration not stated)	-5.01%
COc1cccc(CNC(=O)C2CCCN(c3ncnc4c3nc3n4CCCCC3)C2)c1 (configuration not stated)	-3.2%
CCC1=Nc2cc(C(=O)NCCN3CCCC3)ccc2Sc2ccc(C)cc21	-6.55%
Cc1cc(C)c2nc(N3CCC(C(=O)NCCN4CCOCC4)CC3)sc2c1	17.8%
Cc1ccc2nc(SCc3cn4c(C)cc(C)nc4n3)[nH]c2c1	-3.11%
COc1ccc2[nH]c(=O)c(C3c4cc(OC)c(OC)cc4CCN3C(=O)c3ccco3)cc2c1 (configuration not stated)	-3.2%
O=C(C(=O)N1CCc2ccccc2C1)N1CCc2ccccc2C1	8.23%
Cc1ccc(/C([O-])=C(/C(=S)NCc2ccco2)[n+]2ccccc2)cc1[N+](=O)[O-]	-8.48%
COc1ccc(C(CC(=O)c2ccccc2)S(=O)(=O)c2ccccc2)cc1 (configuration not stated)	26.9% (active)
COc1cccc(NC(=O)COC(=O)CCOc2ccccc2OC)c1	-8.03%
CCN(CC)CCN(C(=O)c1ccc(N2C(=O)CCC2=O)cc1)c1nc2cc3c(cc2s1)OCO3	29.6%
COc1ccc2[nH]c3nc(SCC(=O)NC4CC4)nnc3c2c1	-7.63%
CNC(=O)c1csc(-c2ccccc2)n1	25.9%
CCC(C(=O)NC1CCCC1)N(C(=O)Cn1nnc(-c2ccc(C)o2)n1)c1ccc(OC)c(OC)c1 (configuration not stated)	-7.44%
Cc1ccc(N/N=C2\COC(C)(C)CC2=O)cc1	101% (active)
Cc1nc2ccc(NC(=S)N3CCC(C)CC3)cc2nc1C	33.9% (active)

SMILES	inhibition
Cc1cc(S(=O)(=O)N2CCOCC2)ccc1OCC(=O)Nc1cccc(C(F)(F)F)c1	-13.1%
CSc1nnc(NC(=O)c2nc(S(=O)(=O)Cc3ccc(C)cc3)ncc2Cl)s1	85.5% (active)
CC(=O)Nc1ccccc1C(=O)OCC(=O)c1cccc2ccccc12	-4.88%
COC(=O)c1c(NC(=O)COc2ccc(Cl)cc2Cl)sc2c1CC(C)(C)NC2(C)C	-5.3%
Cc1ccc(OCCCC(=O)N2CCOCC2)c(C)c1	88.9% (active)
CC(=O)N1CCN(CC(=O)Nc2ccc(C)c(F)c2)CC1	-1.77%
CC(=O)Nc1ccc(CC#N)cc1	-1.48%
CCOc1ccccc1NC(=O)C1CCCN(S(=O)(=O)c2ccccc2)C1 (configuration not stated)	-4.05%
C=CCCN(C(Cc1ccccc1)C(=O)OC)S(=O)(=O)c1cc(Br)ccc1Br (configuration not stated)	2.22%
COc1ccc(NC(=O)NCc2ccc3c(c2)OCO3)c(OC)c1	-9.62%
O=C(O)CSCc1nc2ccccc2s1	49.5%
CCc1ccc(-c2nnn(Cc3nn[nH]n3)n2)cc1	-3.04%
COc1ccc(C/C(C)=N/NC(=O)c2ccncc2)cc1	13.5%
Cc1ccc(C(=O)NCC(=O)OCC(=O)NC2CCCCCCC2)cc1	-5.5%
CSc1ccc(CNC(=O)c2ccc(NC(=O)C3=CSCCO3)cc2)cc1	16.6%
ONC(=Nc1ccccc1)c1ccccc1Cl	-18.8%
COc1ccc(OC)c(CNC(=O)c2cc(=O)[nH]c3ccc(S(=O)(=O)N4CCCC4)cc23)c1	-3.87%
O=C(Nc1cccc(F)c1)NC1CCCc2ccccc21 (configuration not stated)	-2.03%
O=C(C1CC(=O)N(c2ccc(F)cc2)C1)N1CCN(c2ccccc2)CC1 (configuration not stated)	-5.65%
Cc1nonc1NC(=O)c1ccccc1Br	30.3%
O=C(NC(c1ccccc1)c1ccccc1)N1CCN(CCO)CC1	8.02%
CC(C)c1ccc(S(=O)(=O)NC2CCCC2)cc1	-8.49%
